Source: PubChem BioAssay (National Center for Advancing Translational Sciences (NCATS))
This is a sample that favours compounds with a hit; in the whole collection about 3.6% have one here.
ClpP mod – qHTS Assay for Activators of ClpP | ATP-dependent Clp protease proteolytic subunit (Bacillus subtilis (strain 168)), P80244 | purified B. subtilis ClpP, FRET peptide cleavage, 20 min | Potency, µM (highest dose often 57.5 µM), inactives show top-dose activity change, negative = active | 1.9% of 340,000 active | AID 651965, 2013; active means well fitted falling curve with a large enough effect; inconclusive means small, poorly fitted or top-dose-only effect; inactive means no such curve, though single readings can be large or run the other way; further: the source files actives as falling curves though it sought activators and does not explain the sign; nearly all actives have a fitted effect of over 65% in size
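FRET quenching reversal measured ClpP activation: 10 microg/mL B. subtilis ClpP at pH 8 with the FRET-FV decapeptide, read at 430 nm after 320 nm excitation. The 20-min minus 0-min signal was scaled between DMSO/no-enzyme wells and ADEP (5.8 microM final).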
FUS suppressor – qHTS for Suppressors of FUS Proteinopathy: Primary screen using FUS-linked yeast assay. 0.24% of 390,000 active. S. cerevisiae FUS-expressing, growth rescue, OD600, 24 h. Potency, µM (titrated, usually from 76.6 µM), most hits filed as activators;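 further: plate controls were DMSO vehicle for no effect and reference control for full effect; nearly all actives have a fitted effect of over 55% in size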
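Galactose (2%) drives FUS expression in yeast precultured in raffinose; seeding density OD 0.005. Test compounds incubated 24hr at 30C and 99% humidity before absorbance at 600 nm was measured.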
Abeta yeast res – qHTS for compounds that reverse cellular toxicity of Amyloid beta (A-beta) peptide in yeast: Primary Screen; Potency, µM (top dose mostly 46.1 µM), usual class: activators; 0.063% of 410,000 active; yeast expressing A-beta42, growth rescue, OD600, 48 h; response scale: 0% DMSO, 100% iron-clioquinol control; AID 1347071, 2019; further: nearly all actives have a fitted effect of over 55% in size
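Growth rescue measured by 600 nm absorbance after 48 h yeast culture at 30 C with compound. Values normalized between DMSO and an equimolar ferric chloride plus clioquinol control.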
aSyn rescue – qHTS of alpha-syn Inhibitors | Yeast expressing alpha-synuclein, growth rescue, BacTiter-Glo, 24 h | Potency, µM (series often up to 46.1 µM), for the others: at the top dose growth rescue (activation), hits mostly activators | 0.14% of 370,000 active; further: % of control where 0% means no effect; nearly all actives have a fitted effect of over 65% in size
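Screening used galactose-induced yeast with toxic alpha-synuclein levels, exposed to compound for 24 hr at 30 deg C. Cell growth, read with BacTiter-Glo luminescence, gave the measured signal.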
TDP-43 yeast inh – qHTS of TDP-43 Inhibitors; Potency, µM (top dose mostly 46.1 µM), inactives show top-dose growth rescue (activation), most hits filed as activators; TDP-43 expressing yeast growth rescue, BacTiter-Glo, 24 h; AID 652104, 2013; 1.8% of 410,000 active; further: % of control where 0% means no effect; nearly all actives have a fitted effect of over 50% in size
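Yeast cells expressing TDP-43 under galactose induction are exposed to compounds for 24 hr at 30 deg C. BacTiter-Glo luminescence measures growth, so protective compounds score as activators.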
Mm-Cpn inhibitor – Inhibitors of TCP-1 ring complex (TRiC) of Methanococcus maripaludis (MmCpn): qHTS. Chaperonin Mm-Cpn (Methanococcus maripaludis). purified Mm-Cpn ATPase, ADP Transcreener TR-FRET. Potency, µM (titrated, usually from 76.9 µM), for inactives: at the highest dose activity, negative = inhibition, actives largely listed as inhibitors. 0.031% of 330,000 active. AID 504842, 2011; further: on the % scale 0 is the no-effect control and ±100 the full control effect; nearly all actives have a fitted effect of over 80% in size
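Reaction buffer contained 30 mM Tris pH 7.4, 100 mM KCl, 5 mM MgCl2 and 1 mM DTT. Mm-CPN (25 nM final) hydrolysed 10 uM ATP over 30 min at 37°C; ADP was read by HTRF.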
Active calls of the source: *; i = inactive; ? = inconclusive; / = no result given; ! = not active in a repeat. Unless noted, the call rests on the fitted dose curve; in most records, active means well fitted curve in the direction sought with a large enough effect; inconclusive means small, poorly fitted or top-dose-only effect, or another doubt; inactive means no such curve, though single readings can be large; an effect the other way counts as inactive or inconclusive. Potency means the concentration at half of the fitted maximal effect.

SMILES	ClpP mod	FUS suppressor	Abeta yeast res	aSyn rescue	TDP-43 yeast inh	Mm-Cpn inhibitor
COc1ccc(-c2ccc(CCC(=O)O)n2NC(N)=O)cc1	3.3%	i	i	-1.9%	-4.0%	0.2%
O=C(NC(=S)NCCc1ccc(Cl)cc1)c1ccco1	0.2%	i	?	-1.3%	14.1µM*	-5.7%
CC(C)N(Cc1ccccc1)C(=O)c1cc2ccc3cccnc3c2[nH]1	-3.7%	i	i	/	22.4µM*	/
CCN(CC)c1ccc2c(Cl)c(Br)c(=O)oc2c1	-3.2%	i	i	17.6%	20µM*	?
CCn1c(NC(=O)c2ccccc2)nc2ccccc21	/	i	i	3.4%	?	-0.2%
O=C(CCC1CCCC1)N1CCc2c([nH]c3ccccc23)C1c1ccc(Cl)cc1 (stereo not drawn)	-3.8%	i	i	/	-16.3%	/
COc1ccc(NC(=O)Cn2nc(-c3ccccc3)c3cnc4ccc(C)cc4c32)cc1	-11.1%	i	i	/	14.5%	/
Fc1ccc(Nc2ncnc3c2nc2n3CCCC2)cc1	0.7%	i	i	/	?	/
COc1ccc(-c2cc(NCc3ccc(C)cc3)n3cnnc3n2)cc1	-18.5%	i	i	/	11.2µM*	/
Cc1ccc(OCc2nc3ccccc3n2C(C(=O)Nc2c(C)cccc2C)C2CC2)cc1 (stereo not drawn)	-3.8%	8.91µM*	i	-0.8%	-16.8%	/
CC(=O)c1cccc(NC(=O)c2ccc(NC(=O)CC3SC(N4CCCCC4)=NC3=O)cc2)c1 (stereo not drawn)	22.4µM*	?	i	4.6%	15.8%	-1.8%
CC(C)(C)c1ccc(S(=O)(=O)NCC(=O)Nc2ccc(-c3nc4ccccc4s3)cc2)cc1	5.01µM*	i	i	0.0%	19.0%	-0.8%
Cc1ccc(NCC(O)Cn2cnc3c2c(=O)n(C)c(=O)n3C)cc1 (stereo not drawn)	28.2µM*	i	i	-6.1%	-5.6%	0.9%
COc1cccc2c1nc(C)c1cc(C)oc12	28.2µM*	i	i	-5.0%	-15.8%	-0.8%
COc1cccc(CNC(=O)Cc2c(C(=O)O)c(C)cn2C)c1	1.8%	i	i	/	3.0%	/
CC[C@@H]1C(c2ccccc2)=NN(c2ccc(Br)cc2)[C@H]1C(=O)N1CCOC1=O	5.3%	i	i	?	?	-19.7%
CCN(C(=O)Cn1c(=O)n(Cc2ccccc2)c(=O)c2c1c1cc(OC)ccc1n2C)c1ccccc1	?	i	i	/	28.5%	/
CCc1ccc2oc(C(=O)Nc3nc(-c4ccc(F)cc4)ns3)c(C)c2c1	-3.7%	i	i	/	1.8%	/
COC(=O)c1ccc(C2SCC(=O)N2Cc2ccccc2)cc1 (stereo not drawn)	0.5%	i	i	7.6%	23.2%	-0.1%
Fc1ccc(Nc2nc3ccccc3n3cnnc23)c(F)c1	?	i	i	/	8.91µM*	/
COc1ccc(N(C)C(=O)c2oc(=O)c3ccccc3c2-c2ccccc2)c(OC)c1	0.0%	i	i	0.5%	16.4%	1.0%
CCOc1ccc(/C=C/c2ccc3ccccc3[n+]2C)cc1OCC	-2.8%	/	/	-1.8%	/	/
CC(Oc1cc2oc(=O)cc(-c3ccccc3)c2cc1Cl)C(=O)NCC1CCC(C(=O)O)CC1 (stereo not drawn)	-13.0%	i	i	-11.8%	19.2%	0.5%
Cc1cc(Br)ccc1NC(=O)c1coc(=O)c2ccccc12	-3.3%	i	i	/	13.0%	/
Cc1ccc2c(c1)C/C(=C/c1ccc(N(C)C)cc1)C2=O	-0.2%	/	/	0.5%	/	/
SMILES	ClpP mod	FUS suppressor	Abeta yeast res	aSyn rescue	TDP-43 yeast inh	Mm-Cpn inhibitor
O=C1CC(c2ccc(Br)cc2)c2c(ccc3ccccc23)N1 (stereo not drawn)	-16.1%	i	i	/	35.5µM*	/
COCCNC(=O)c1cn(CCOC)c(=O)c2c1c1ccccc1n2C	3.9%	i	i	3.4%	-4.0%	2.5%
Brc1ccc(Nc2nc(-c3cccnc3)cs2)cc1	/	i	i	-10.9%	11.2µM*	1.2%
COc1ccccc1CNC(=O)c1cccc(NC(=O)N2CCSc3ncccc32)c1	?	i	i	/	10.9%	/
Cc1oc(-c2ccccc2Cl)nc1CSc1nncn2c1cc1occc12	-1.5%	i	i	/	0.2%	/
CCN(CCO)Cc1cc(=O)oc2cc3c(cc12)CCC3	-1.6%	i	i	-0.8%	-5.3%	-0.4%
CCCOc1cccc(C(=O)N(Cc2cc(OC)c(OC)c(OC)c2)C2CCS(=O)(=O)C2)c1 (stereo not drawn)	0.4%	i	i	/	16.2%	/
CC1=C(C(=O)OC2CCCCC2)C(c2ccco2)C2=C(CC(C)(C)CC2=O)N1 (stereo not drawn)	31.6µM*	i	i	4.0%	7.9%	1.2%
O=C(NC(=S)NNC(=O)c1cnccn1)c1ccc(F)cc1	0.8%	i	i	11.2µM*	-7.0%	0.6%
CCOc1ccc(N2CC(NC(=O)c3ccc(S(=O)(=O)N4CCCCC4)cc3)CC2=O)cc1 (stereo not drawn)	0.8%	i	i	/	22.5%	/
O=C(Cc1cccs1)Nc1ccc(S(=O)(=O)Nc2ncccn2)cc1	0.3%	10µM*	i	-14.0%	-0.5%	-0.9%
CCCCCN1CCCCC(NC(=O)c2ccc(C)cc2)C1=O (stereo not drawn)	/	i	/	/	/	/
NC(=NCCCCCCN=C(N)/N=C(\N)Nc1ccc(Cl)cc1)/N=C(\N)Nc1ccc(Cl)cc1	-0.7%	i	i	-58.9%	25.1µM*!	?
O=C(N/N=C/c1ccc(OCc2ccccc2)cc1)c1cc[n+](Cc2ccccc2)cc1	-0.3%	i	i	2.2%	20µM*	1.1%
CCCCOCCCNC(=O)C[C@H]1C[C@@]2(C(=O)OC)C(=C[C@H](C3CCCC3)O[C@@H]2C)N(Cc2cccc3ccccc23)C1=O	/	8.91µM*	/	/	/	/
Cc1ccc(S(=O)(=O)Nc2cc(C)cc(CCNC=O)c2C)cc1	-0.6%	/	i	1.7%	-2.5%	/
COc1ccc(CNC(=O)COc2cc(O)c3c(c2)OC(C)(C)CC3=O)cc1	-28.4%	i	i	7.2%	11.2µM*	1.5%
CCc1nc2sc3c(N4CCCCC4)ncnc3c2c2c1CCCC2	-19.4%	i	i	/	?	/
Oc1cccc(C=NN=C2c3ccccc3-c3ccccc32)c1	-2.2%	/	i	-27.7%	28.2µM*	/
Cc1c(Cl)cccc1NC(=O)NCCOCCn1c(=O)oc2ccccc21	-1.3%	i	i	/	3.8%	/
